Assay outcomes deposited in PubChem by several laboratories.
CYP2C9 inh: blocks human cytochrome P450 2C9 | inhibition, % at 5 µM | P11712 | CYP2C9 Supersomes, luciferin-H conversion, luminescence | AID 777 | actives 20% (n = 96,000);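 active = blocking of liver enzyme CYP2C9 beyond about 50% at 5 µM, limit read from the data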
CYP2C19 inh: human CYP2C19 inhibition; P33261; CYP2C19 Supersomes, luciferin-H EGE luminescence, 30 min; inhibition, % at 5 µM; actives 21% (n = 96,000);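 active = CYP2C19 inhibition above a set limit at 5 µM in the primary screen, cut at about 50% in these data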
sEH inh: blocks human soluble epoxide hydrolase activity | inhibition, % at 2 µM | actives 0.34% (n = 91,000) | recombinant human sEH enzymatic activity assay | AID 707; in the data active = inhibition above about 80%
Target sequence (P34913 whole entry, looked up): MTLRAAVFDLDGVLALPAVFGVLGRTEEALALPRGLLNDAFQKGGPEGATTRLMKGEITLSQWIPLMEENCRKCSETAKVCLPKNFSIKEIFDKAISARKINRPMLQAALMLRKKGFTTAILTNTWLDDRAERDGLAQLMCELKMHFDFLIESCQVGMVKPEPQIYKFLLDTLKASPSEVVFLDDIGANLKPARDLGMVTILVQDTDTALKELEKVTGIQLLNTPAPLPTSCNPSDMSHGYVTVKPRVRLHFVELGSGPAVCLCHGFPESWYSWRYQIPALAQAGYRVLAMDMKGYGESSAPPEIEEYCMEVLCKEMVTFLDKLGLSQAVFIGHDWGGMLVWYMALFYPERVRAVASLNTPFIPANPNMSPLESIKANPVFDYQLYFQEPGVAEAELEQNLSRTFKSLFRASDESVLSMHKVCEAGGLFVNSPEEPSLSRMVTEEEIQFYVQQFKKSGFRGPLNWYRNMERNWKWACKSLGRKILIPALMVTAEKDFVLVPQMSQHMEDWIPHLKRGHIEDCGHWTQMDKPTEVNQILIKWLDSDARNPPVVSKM
sEH act: activators of human soluble epoxide hydrolase | P34913 | purified human sEH enzymatic activity, activator screen | activation, % at 2 µM | actives 0.04% (n = 91,000) | AID 717; in the data active = activation above about 37%
CYP2C19 act: increases human CYP2C19 enzyme activity; P33261; recombinant CYP2C19, luciferin-H EGE luminescence; stronger effect = higher value; 0 = fully inhibited enzyme, 1 = untreated enzyme; activation factor at 5 µM; 96,000 tested, under 10 active;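 active = activation factor of at least 2 at 5 µM in the primary screen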
CYP2C9 activ: activators of human CYP2C9 | activation factor at 5 µM | recombinant CYP2C9, luciferin-H conversion, luminescence; stronger effect = higher value; factor 1 = untreated enzyme, 0 = blocked | actives 1.4% (n = 96,000) | AID 1024 | P11712;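 active = activation factor of 2 or more for CYP2C9 at a 5 µM dose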
Of the large screens only hits and unclear results are named; the others gave an inactive call. The list is not random: actives were taken first. Their share in the collection is about 27%.

CC1CC(C)CN(CCCNC(=O)C2CCC(=O)N2C2CCCC2)C1 (centres undefined)	none
CCn1nnnc1SCC(=O)c1ccc(NC(C)=O)cc1	none (no result: sEH inh, sEH act)
O=C(Cn1nnc(-c2ccccc2)n1)OCc1ccccc1	none
O=C1Nc2ccc([N+](=O)[O-])cc2C1(O)N1CCCCC1 (centres undefined)	none
c1coc(CN2CN=C(Nc3nc4ccccc4s3)NC2)c1	none
Cc1cc(C)c(C#N)c(SCc2cc3c(cc2Cl)OCO3)n1	none
O=C(CCN1C(=O)c2ccccc2C1=O)NC1=NCCS1	none
Cc1cc(C)n(-c2nnc(C)n2NS(=O)(=O)c2ccc(F)cc2)n1	none
CS(=O)(=O)N(CC(=O)Nc1cccc(F)c1)c1cccc([N+](=O)[O-])c1	CYP2C9 inh 60.6
CCOC(=O)c1c(C)[nH]c(C(=O)COC(=O)C(C)N2C(=O)C3CCCCC3C2=O)c1C (centres undefined)	CYP2C9 inh 52, CYP2C19 inh 55 (no result: sEH inh, sEH act)
Cc1cc(-c2nc3cccnc3s2)ccc1NS(=O)(=O)c1ccc2c(c1)OCCO2	CYP2C9 inh 96.2
c1ccc(Cn2c(CSc3nnnn3-c3ccccc3)nc3ccccc32)cc1	none
CC1CN(S(=O)(=O)c2ccc(C(=O)Nc3nnc(-c4ccc5c(c4)CCCC5)o3)cc2)CC(C)O1 (centres undefined)	none
Cc1[nH]nc(-c2ccc(OCc3cnn(-c4ccccc4)c3)cc2O)c1Oc1ccccc1F	none
O=C(CSc1nc2ccccc2[nH]1)Nc1ccc(F)cc1	CYP2C9 inh 84, CYP2C19 inh 94
CCC(=O)c1cc(-c2nc3ccccc3n2C)n(C)c1	CYP2C9 inh 65.0, CYP2C19 inh 56.3
Cc1ccc(-c2cc(-c3ccccc3)c(C#N)c(N)n2)o1	none
COc1ccc(CC(=O)Nc2cccc(/C(C)=N/NC(=O)c3cccc([N+](=O)[O-])c3)c2)cc1	none
O=C(NCc1nc(-c2ccccc2)no1)c1cccs1	CYP2C19 inh 56
COc1ccc(CN2CC(C(=O)NCc3cccc(OC)c3)CC2=O)cc1 (centres undefined)	none
CCOc1ccccc1-c1cc(-c2ccc(OC)cc2)nc2c1c(=O)n(C)c(=O)n2C	none (no result: sEH inh, sEH act)
O=C(O)CCCCCNC(=O)CCn1cnc2ccccc2c1=O	none
Cc1cc(NC(=O)CSc2cn(CCNC(=O)c3ccccc3)c3ccccc23)no1	CYP2C9 inh 93.6, CYP2C19 inh 89.5
C=CCSC(=C(C#N)C#N)c1cc2c([nH]1)CCCC2	CYP2C9 inh 63
COc1ccc(S(=O)(=O)Nc2ccc(C)cc2)cc1N(C)S(=O)(=O)c1ccc(Cl)cc1	CYP2C9 inh 62, CYP2C19 inh 71
Cc1nc2ccc(NS(=O)(=O)c3c(C)c(C)cc(C)c3C)cc2s1	CYP2C9 inh 74.0
O=C(c1cnccn1)N1CCN(c2ccccc2)CC1	CYP2C19 inh 53
CCOC(=O)CN(C(=O)CSc1nnc2c(n1)[nH]c1ccc(OC)cc12)c1ccc(F)cc1	none (no result: sEH inh, sEH act)
CCOC(=O)c1ccc(NCc2ccc3c(c2)OCO3)cc1	none
CC(=O)c1cc(F)c(N2CCN(C(=O)COc3ccccc3F)CC2)cc1C	none (no result: CYP2C9 inh, CYP2C19 inh, CYP2C19 act, CYP2C9 activ)
Cc1cc(C)c(C#N)c(SC(F)F)n1	none (no result: sEH inh, sEH act)
COc1ccc(-c2nc(C)ncc2-c2csc(C)n2)c(O)c1	CYP2C19 inh 54.3
CCn1c(CNC(=O)COc2ccc(C(C)C)cc2)nnc1SCC(=O)Nc1ccccc1F	CYP2C9 inh 71.0, CYP2C19 inh 52.6
CC1CCCCN1CC(=O)Nc1sccc1C#N (centres undefined)	none
Cc1cc(C)c(C(=O)c2ccc(C(=O)N(C(C)C)C(C)C)cc2)c(C)c1	CYP2C9 inh 82, CYP2C19 inh 86
COc1ccccc1C(=O)N/C(=C\c1ccc(Br)cc1)C(=O)NCCO	none
O=C(Nc1ccccc1)NC1CCN(Cc2nnnn2C2CCCCC2)CC1	none
Cc1ccc(C(=O)N2CCN(c3ccc(NC(=S)NC(=O)Cc4ccccc4)cc3)CC2)cc1	CYP2C9 inh 52
Cc1ccc2[nH]c3c(c2c1)CN(C(=O)CN1CCCc2ccccc21)CC3	none (no result: sEH inh, sEH act)
COC(=O)C1=C(C)N(CC(C)C)C(=O)C1	CYP2C19 inh 71
CCn1c(=O)c(C2=NS(=O)(=O)c3ccccc3N2)c(O)c2ccccc21	CYP2C9 inh 61 (no result: sEH inh, sEH act)
N#CCCN(C(=O)CSc1ccc2c(c1)OCCO2)c1ccccc1	CYP2C9 inh 55.9, CYP2C19 inh 92.8 (no result: sEH inh, sEH act)
COc1ccccc1NC(=O)CN1C(=O)C(C)Oc2ccccc21 (centres undefined)	CYP2C9 inh 61, CYP2C19 inh 85
CN(C)c1ccc(-c2nc3ccccc3n2C)cc1	CYP2C19 inh 56.0
CCc1ccc(C2C(C#N)=C(N)SC(N)=C2C#N)cc1	none
COc1ccccc1-c1nc(-c2ccccn2)no1	CYP2C19 inh 79
